Data taken from paper PMC7862700, “An all-to-all approach to the identification of sequence-specific readers for epigenetic DNA modifications on cytosine”.

Experiments:
Assay in all cases: DAPPL (digital affinity profiling via proximity ligation, sequencing); 10 mM Tris-HCl pH 7.5, 50 mM NaCl, 1 mM DTT, 4% glycerol, room temperature, 30 min; GST-TFs on glutathione beads, 16-mer random dsDNA library, 0.1% formaldehyde crosslink after washing; high values mean tight binding
[1] = molecular target: T1, FLI1 (Homo sapiens, UniProt Q01543 1-452); details: protein: recombinant; tags: N-terminal GST; dsDNA, one strand shown
T1 sequence: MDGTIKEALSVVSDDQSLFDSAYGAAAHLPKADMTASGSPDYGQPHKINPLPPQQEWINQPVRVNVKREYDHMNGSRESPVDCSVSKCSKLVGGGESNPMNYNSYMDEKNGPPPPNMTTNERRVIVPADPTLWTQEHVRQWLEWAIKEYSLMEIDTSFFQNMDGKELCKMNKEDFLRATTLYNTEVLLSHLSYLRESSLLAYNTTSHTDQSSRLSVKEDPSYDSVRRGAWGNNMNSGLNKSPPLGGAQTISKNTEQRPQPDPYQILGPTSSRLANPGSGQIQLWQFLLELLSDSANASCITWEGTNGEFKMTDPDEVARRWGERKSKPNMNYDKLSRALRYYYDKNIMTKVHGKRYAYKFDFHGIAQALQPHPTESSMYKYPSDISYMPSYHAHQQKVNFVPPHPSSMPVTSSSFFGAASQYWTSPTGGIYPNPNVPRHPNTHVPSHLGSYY
How it was run: (§1)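 Human transcription factors were made in yeast as GST fusions, captured on glutathione beads and barcoded with DNA. With a tag-only sample included, the pool was incubated with 200 nmole of a random double-stranded 16-mer DNA library in Tris/NaCl/DTT/glycerol buffer at room temperature for 30 min, then crosslinked with 0.1% formaldehyde after washing, ligated by proximity, amplified and sequenced. For binding signal, each hexamer's read frequency for a factor is divided by its frequency for the tag-only sample.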

[2] = molecular target: T2, ELK1 (Homo sapiens, UniProt P19419 1-428); details: protein: recombinant; tags: N-terminal GST; dsDNA, one strand shown
T2 sequence: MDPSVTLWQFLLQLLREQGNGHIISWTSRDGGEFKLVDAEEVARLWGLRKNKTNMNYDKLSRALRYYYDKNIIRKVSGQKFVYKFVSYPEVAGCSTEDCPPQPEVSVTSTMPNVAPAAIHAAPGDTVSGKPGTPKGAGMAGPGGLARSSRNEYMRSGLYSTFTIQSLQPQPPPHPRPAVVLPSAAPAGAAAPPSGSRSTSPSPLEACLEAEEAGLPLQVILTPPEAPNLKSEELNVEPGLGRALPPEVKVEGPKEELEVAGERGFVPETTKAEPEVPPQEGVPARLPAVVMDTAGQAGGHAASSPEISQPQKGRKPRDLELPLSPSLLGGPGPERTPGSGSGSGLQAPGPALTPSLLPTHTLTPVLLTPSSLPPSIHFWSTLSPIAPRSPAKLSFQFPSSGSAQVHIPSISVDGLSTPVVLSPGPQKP
How it was run: as §1

[3] = molecular target: T3, GABPA (Homo sapiens, UniProt Q06546 1-454); details: protein: recombinant; tags: N-terminal GST; dsDNA, one strand shown
T3 sequence: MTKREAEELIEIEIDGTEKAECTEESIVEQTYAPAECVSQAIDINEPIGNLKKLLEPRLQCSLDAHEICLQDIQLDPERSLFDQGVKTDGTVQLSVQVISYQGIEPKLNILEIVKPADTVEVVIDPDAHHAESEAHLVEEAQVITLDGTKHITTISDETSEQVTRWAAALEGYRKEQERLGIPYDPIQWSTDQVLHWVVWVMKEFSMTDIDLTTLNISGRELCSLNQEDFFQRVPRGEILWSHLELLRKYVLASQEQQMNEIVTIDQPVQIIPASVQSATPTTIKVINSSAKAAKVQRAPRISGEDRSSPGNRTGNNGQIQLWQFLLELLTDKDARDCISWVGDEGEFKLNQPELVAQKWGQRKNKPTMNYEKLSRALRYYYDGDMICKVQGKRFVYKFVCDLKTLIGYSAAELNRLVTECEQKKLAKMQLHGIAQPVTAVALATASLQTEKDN
How it was run: as §1

[4] = molecular target: T4, ERG (Homo sapiens, UniProt P11308 1-479); details: protein: recombinant; tags: N-terminal GST; dsDNA, one strand shown
T4 sequence: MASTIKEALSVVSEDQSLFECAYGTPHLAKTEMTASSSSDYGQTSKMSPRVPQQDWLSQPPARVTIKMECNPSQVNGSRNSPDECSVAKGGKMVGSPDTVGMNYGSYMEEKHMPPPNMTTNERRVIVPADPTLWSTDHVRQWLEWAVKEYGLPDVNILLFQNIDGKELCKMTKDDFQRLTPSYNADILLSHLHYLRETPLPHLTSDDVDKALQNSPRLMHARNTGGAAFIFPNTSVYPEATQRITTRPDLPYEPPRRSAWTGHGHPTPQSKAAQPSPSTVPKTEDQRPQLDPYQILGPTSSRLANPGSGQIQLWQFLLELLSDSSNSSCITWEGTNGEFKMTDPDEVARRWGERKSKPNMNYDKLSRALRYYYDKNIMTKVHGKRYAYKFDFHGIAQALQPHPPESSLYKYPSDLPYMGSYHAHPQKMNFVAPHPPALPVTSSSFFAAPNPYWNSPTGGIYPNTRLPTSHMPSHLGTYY
How it was run: as §1

[5] = molecular target: ELF1 (Homo sapiens, UniProt P32519 1-619); details: protein: recombinant; tags: N-terminal GST; dsDNA, one strand shown
How it was run: as §1

[6] = molecular target: T5, EHF (Homo sapiens, UniProt Q9NZC4 1-300); details: protein: recombinant; tags: N-terminal GST; dsDNA, one strand shown
T5 sequence: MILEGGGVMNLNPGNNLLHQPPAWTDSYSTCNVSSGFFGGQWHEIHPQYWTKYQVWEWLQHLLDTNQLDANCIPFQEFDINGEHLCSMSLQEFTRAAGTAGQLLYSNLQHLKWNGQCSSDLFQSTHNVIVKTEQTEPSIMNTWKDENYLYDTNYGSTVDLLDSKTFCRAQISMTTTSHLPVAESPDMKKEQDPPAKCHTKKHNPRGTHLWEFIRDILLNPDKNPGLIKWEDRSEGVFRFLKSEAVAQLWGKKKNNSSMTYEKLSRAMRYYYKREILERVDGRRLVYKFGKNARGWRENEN
How it was run: as §1

[7] = molecular target: SPI1 (Homo sapiens, UniProt P17947 1-270); details: protein: recombinant; tags: N-terminal GST; dsDNA, one strand shown
How it was run: as §1

[8] = molecular target: SPIB (Homo sapiens, UniProt Q01892 1-262); details: protein: recombinant; tags: N-terminal GST; dsDNA, one strand shown
How it was run: as §1

[9] = molecular target: T6, ELK3 (Homo sapiens, UniProt P41970 1-407); details: protein: recombinant; tags: N-terminal GST; dsDNA, one strand shown
T6 sequence: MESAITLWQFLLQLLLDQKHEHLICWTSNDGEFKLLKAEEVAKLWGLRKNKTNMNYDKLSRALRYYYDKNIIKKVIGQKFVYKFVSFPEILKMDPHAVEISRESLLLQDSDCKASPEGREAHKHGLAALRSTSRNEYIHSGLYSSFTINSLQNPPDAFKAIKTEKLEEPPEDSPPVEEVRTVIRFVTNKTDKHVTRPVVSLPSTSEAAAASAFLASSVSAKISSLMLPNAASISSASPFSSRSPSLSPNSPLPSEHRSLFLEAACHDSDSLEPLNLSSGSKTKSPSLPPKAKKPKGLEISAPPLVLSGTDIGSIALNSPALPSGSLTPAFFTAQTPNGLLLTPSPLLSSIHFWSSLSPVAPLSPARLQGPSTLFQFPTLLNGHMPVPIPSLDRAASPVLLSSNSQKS
How it was run: as §1

[10] = molecular target: T7, FEV (Homo sapiens, UniProt Q99581 1-238); details: protein: recombinant; tags: N-terminal GST; dsDNA, one strand shown
T7 sequence: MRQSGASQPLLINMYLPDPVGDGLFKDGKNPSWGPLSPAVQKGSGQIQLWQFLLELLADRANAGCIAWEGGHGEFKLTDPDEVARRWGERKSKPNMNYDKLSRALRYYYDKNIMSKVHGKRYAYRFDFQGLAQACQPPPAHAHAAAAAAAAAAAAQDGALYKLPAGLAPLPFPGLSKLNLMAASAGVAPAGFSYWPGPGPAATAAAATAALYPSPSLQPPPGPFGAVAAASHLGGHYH
How it was run: as §1

[11] = molecular target: ETV5 (Homo sapiens, UniProt P41161 1-510); details: protein: recombinant; tags: N-terminal GST; dsDNA, one strand shown
How it was run: as §1

[12] = molecular target: HSF1 (Homo sapiens, UniProt Q00613 1-529); details: protein: recombinant; tags: N-terminal GST; chain copies: 3; dsDNA, one strand shown
How it was run: as §1

[13] = molecular target: T8, SPIC (Homo sapiens, UniProt Q8N5J4 1-248); details: protein: recombinant; tags: N-terminal GST; dsDNA, one strand shown
T8 sequence: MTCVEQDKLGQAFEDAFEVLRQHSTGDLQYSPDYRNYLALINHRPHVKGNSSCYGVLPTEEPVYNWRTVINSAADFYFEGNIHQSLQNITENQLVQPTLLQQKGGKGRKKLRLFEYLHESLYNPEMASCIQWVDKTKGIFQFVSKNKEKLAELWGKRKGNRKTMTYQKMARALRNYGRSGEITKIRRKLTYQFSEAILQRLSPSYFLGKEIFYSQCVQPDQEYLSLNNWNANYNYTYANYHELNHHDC
How it was run: as §1

[14] = molecular target: ELF4 (Homo sapiens, UniProt Q99607 1-663); details: protein: recombinant; tags: N-terminal GST; dsDNA, one strand shown
How it was run: as §1

[15] = molecular target: T9, ELK4 (Homo sapiens, UniProt P28324-2 1-405); details: protein: recombinant; tags: N-terminal GST; dsDNA, one strand shown
T9 sequence: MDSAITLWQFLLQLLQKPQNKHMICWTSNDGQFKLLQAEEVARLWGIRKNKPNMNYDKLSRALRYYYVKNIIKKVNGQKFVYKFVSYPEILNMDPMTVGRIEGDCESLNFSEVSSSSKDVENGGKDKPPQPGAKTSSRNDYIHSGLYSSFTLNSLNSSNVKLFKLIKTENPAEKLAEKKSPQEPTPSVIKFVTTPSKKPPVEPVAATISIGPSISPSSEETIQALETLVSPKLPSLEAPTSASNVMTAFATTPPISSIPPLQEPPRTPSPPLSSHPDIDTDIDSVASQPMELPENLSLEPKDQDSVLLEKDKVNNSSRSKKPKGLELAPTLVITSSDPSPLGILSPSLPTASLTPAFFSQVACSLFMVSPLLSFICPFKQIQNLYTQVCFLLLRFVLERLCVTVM
How it was run: as §1

[16] = molecular target: T10, ETV2 (Homo sapiens, UniProt O00321 1-342); details: protein: recombinant; tags: N-terminal GST; dsDNA, one strand shown
T10 sequence: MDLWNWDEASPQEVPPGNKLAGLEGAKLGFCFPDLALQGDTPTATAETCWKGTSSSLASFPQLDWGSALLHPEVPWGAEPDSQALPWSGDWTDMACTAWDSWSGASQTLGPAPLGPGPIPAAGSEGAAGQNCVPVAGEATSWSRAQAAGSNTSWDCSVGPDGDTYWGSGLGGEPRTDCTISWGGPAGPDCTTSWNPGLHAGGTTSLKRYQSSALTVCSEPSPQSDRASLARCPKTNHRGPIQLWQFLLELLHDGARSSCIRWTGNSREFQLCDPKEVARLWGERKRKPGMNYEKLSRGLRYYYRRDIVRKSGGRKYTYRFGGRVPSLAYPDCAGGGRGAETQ
How it was run: as §1

[17] = molecular target: T11, ELF3 (Homo sapiens, UniProt P78545 1-371); details: protein: recombinant; tags: N-terminal GST; dsDNA, one strand shown
T11 sequence: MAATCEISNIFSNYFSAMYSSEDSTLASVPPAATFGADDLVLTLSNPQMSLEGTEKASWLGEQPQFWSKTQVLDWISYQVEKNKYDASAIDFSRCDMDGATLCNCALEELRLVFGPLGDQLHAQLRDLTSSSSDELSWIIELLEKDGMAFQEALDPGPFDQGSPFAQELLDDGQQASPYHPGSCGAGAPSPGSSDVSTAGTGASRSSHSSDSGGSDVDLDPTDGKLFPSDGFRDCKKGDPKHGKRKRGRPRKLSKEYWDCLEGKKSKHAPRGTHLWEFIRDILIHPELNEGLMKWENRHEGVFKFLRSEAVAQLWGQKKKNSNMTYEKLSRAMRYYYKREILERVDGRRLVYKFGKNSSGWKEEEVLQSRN
How it was run: as §1

[18] = molecular target: CRX (Homo sapiens, UniProt O43186 1-299); details: protein: recombinant; tags: N-terminal GST; dsDNA, one strand shown
How it was run: as §1

[19] = molecular target: ETV1 (Homo sapiens, UniProt P50549 1-477); details: protein: recombinant; tags: N-terminal GST; dsDNA, one strand shown
How it was run: as §1

ELF4, sequence (Q99607 whole entry): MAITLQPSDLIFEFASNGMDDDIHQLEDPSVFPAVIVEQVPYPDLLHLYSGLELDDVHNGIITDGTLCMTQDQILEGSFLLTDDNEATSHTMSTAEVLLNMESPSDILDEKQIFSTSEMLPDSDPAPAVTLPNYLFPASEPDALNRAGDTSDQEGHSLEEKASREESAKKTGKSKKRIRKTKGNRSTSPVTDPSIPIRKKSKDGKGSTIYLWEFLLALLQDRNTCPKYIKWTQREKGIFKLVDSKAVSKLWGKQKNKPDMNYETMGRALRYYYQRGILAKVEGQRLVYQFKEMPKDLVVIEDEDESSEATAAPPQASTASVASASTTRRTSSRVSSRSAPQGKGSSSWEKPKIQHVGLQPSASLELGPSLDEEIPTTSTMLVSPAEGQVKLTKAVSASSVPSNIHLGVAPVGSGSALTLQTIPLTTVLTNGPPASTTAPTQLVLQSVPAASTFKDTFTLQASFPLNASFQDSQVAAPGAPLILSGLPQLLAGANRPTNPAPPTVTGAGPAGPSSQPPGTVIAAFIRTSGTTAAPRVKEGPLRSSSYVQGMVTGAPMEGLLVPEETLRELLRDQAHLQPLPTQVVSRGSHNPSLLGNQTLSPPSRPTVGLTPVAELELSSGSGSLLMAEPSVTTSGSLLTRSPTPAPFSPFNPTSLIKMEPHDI
ELF1, sequence (P32519 whole entry): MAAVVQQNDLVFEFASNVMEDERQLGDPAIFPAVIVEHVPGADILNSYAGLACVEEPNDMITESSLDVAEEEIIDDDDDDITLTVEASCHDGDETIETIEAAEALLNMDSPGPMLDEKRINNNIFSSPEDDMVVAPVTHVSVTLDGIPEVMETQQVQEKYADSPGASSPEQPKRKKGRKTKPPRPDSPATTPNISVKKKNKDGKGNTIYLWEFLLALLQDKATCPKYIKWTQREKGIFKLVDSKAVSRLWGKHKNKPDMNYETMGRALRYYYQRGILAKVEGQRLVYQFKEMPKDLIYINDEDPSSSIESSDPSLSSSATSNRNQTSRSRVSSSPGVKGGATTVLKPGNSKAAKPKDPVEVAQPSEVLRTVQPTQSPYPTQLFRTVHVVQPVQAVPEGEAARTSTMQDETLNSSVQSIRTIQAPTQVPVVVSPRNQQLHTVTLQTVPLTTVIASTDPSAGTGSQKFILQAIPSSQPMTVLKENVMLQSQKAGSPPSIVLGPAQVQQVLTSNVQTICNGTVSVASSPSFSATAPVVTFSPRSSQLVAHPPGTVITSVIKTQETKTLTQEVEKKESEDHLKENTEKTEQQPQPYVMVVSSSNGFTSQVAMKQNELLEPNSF
ETV5, sequence (P41161 whole entry): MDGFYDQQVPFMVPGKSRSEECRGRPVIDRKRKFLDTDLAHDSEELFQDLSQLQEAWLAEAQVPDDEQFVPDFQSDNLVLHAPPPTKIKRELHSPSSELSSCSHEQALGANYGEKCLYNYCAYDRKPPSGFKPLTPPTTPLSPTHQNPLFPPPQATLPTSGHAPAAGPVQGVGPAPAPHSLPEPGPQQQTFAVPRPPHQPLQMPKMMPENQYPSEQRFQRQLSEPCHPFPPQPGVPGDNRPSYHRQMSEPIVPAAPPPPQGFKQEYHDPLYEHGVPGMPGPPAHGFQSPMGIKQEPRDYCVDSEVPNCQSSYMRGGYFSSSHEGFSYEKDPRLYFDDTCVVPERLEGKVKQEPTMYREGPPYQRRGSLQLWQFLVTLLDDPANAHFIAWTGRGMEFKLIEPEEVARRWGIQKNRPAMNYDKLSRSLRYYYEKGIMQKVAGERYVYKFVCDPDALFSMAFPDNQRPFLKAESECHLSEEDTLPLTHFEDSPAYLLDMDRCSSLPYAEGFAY
HSF1, sequence (Q00613 whole entry): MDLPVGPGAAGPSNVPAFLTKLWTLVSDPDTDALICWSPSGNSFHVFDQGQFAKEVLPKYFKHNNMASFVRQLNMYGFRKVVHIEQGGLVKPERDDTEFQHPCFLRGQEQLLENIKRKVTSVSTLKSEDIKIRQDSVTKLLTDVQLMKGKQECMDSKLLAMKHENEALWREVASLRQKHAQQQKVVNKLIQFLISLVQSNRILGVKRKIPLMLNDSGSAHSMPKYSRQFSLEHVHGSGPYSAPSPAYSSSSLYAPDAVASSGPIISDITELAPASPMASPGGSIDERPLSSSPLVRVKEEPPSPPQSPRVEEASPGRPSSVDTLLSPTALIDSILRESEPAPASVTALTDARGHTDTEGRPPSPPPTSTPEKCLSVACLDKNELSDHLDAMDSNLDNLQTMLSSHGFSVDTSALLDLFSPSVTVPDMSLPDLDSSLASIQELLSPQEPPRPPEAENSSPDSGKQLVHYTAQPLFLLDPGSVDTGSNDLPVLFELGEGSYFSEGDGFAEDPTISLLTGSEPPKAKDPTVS
CRX, sequence (O43186 whole entry): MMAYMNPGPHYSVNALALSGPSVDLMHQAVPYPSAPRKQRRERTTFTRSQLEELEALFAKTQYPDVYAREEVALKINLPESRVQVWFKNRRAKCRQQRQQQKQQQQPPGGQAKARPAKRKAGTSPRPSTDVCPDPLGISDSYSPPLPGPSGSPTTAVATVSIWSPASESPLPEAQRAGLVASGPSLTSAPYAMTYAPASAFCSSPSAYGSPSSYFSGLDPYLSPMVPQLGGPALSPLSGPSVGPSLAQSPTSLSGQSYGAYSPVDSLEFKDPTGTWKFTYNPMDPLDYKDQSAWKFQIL
ETV1, sequence (P50549 whole entry): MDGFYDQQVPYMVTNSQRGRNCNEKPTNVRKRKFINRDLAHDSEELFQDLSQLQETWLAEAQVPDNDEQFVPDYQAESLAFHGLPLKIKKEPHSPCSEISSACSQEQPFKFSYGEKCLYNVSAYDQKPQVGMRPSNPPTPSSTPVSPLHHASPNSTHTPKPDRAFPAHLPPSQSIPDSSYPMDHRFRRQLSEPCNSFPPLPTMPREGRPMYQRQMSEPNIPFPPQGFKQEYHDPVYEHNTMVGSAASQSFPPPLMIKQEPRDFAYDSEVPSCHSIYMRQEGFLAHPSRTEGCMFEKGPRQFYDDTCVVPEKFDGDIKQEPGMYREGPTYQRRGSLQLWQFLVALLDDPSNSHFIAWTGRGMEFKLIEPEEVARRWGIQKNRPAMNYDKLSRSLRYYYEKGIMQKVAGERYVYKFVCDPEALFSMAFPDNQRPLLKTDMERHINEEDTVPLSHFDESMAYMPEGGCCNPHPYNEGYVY
SPIB, sequence (Q01892 whole entry): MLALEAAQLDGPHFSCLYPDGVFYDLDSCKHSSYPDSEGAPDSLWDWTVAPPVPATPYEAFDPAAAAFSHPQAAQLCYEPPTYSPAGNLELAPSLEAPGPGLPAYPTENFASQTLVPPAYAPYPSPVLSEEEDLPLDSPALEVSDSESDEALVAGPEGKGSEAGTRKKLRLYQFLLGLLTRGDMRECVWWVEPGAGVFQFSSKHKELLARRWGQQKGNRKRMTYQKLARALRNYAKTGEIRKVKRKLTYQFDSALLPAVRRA

AATAAC
binding signal [1]: 1.31 fold enrichment (6-mer frequency, TF over GST control)
binding signal [2]: 1.33 fold enrichment (6-mer frequency, TF over GST control)
binding signal [3]: 1.3 fold enrichment (6-mer frequency, TF over GST control)
binding signal [4]: 1.27 fold enrichment (6-mer frequency, TF over GST control)
binding signal [5]: 1.23 fold enrichment (6-mer frequency, TF over GST control)
binding signal [6]: 1.26 fold enrichment (6-mer frequency, TF over GST control)
binding signal [7]: 1.18 fold enrichment (6-mer frequency, TF over GST control)
binding signal [8]: 1.37 fold enrichment (6-mer frequency, TF over GST control)
binding signal [9]: 1.33 fold enrichment (6-mer frequency, TF over GST control)
binding signal [10]: 1.25 fold enrichment (6-mer frequency, TF over GST control)
binding signal [11]: 1.3 fold enrichment (6-mer frequency, TF over GST control)
binding signal [12]: 1.27 fold enrichment (6-mer frequency, TF over GST control)
binding signal [13]: 1.42 fold enrichment (6-mer frequency, TF over GST control)
binding signal [14]: 1.32 fold enrichment (6-mer frequency, TF over GST control)
binding signal [15]: 1.13 fold enrichment (6-mer frequency, TF over GST control)
binding signal [16]: 1.31 fold enrichment (6-mer frequency, TF over GST control)
binding signal [17]: 1.25 fold enrichment (6-mer frequency, TF over GST control)
binding signal [18]: 1.32 fold enrichment (6-mer frequency, TF over GST control)
binding signal [19]: 1.15 fold enrichment (6-mer frequency, TF over GST control)
